# From PubChem BioAssay (NCATS)
# Results filed as inconclusive are left out. Where a call stands in place of a potency, no number is given. Calls of active or inactive are those of the source. The call rests on the fitted dose curve; in most records, active means well fitted curve in the direction sought with a large enough effect; inconclusive means small, poorly fitted or top-dose-only effect, or another doubt; inactive means no such curve, though single readings can be large; an effect the other way counts as inactive or inconclusive.
# Assays:
# [1] = qHTS for Hypoxia signaling pathway (HIF-1) agonists against the NCATS CANVASS Library (AID 1347375); settings: HRE-bla ME-180 cells, HIF-1 beta-lactamase reporter, 17 h; series mostly up to 38.3 µM
# Procedure, shortened: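 Read-out: beta-lactamase FRET (CCF4-AM, ex 405, em 460 and 530 nm) after 2 h at room temperature. ME-180 cells stably carrying HRE-bla were treated 17 h at 37C with compounds in an 11-point concentration series.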
# [2] = DH5-alpha competent E. coli microbial cell viability qHTS against the NCATS CANVASS Library (AID 1347377); settings: BacTiter-Glo ATP luminescence, overnight; series mostly up to 46.1 µM
# Procedure, shortened: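 Luminescent ATP read-out (BacTiter-Glo, 20 min RT) after overnight 37C culture of DH5-alpha E. coli with compounds; daunomycin control at 0.2 nM–9.2 uM final.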
# [3] = qHTS for Antimalaria activity screened against the NCATS CANVASS Library (AID 1347380);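 further: Plasmodium falciparum strain Dd2 asexual parasites grown in red blood cells; nearly all actives have a fitted effect of over 40% in size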; settings: P. falciparum Dd2 growth, SYBR Green fluorescence, 72 h; series mostly up to 28.7 µM
# Procedure, shortened: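 SYBR Green fluorescence (ex 485, em 535 nm) read after saponin/Triton lysis and 18 h further incubation; Dd2 asexual blood-stage parasites, 72 h compound exposure, 11-pt concentration series, 2.5% hematocrit, 0.3% parasitemia.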
# [4] = qHTS for inhibitors of ER calcium dysfunction: SERCaMP assay screened against the NCATS CANVASS Library (AID 1347393); settings: SH-SY5Y GLuc-SERCaMP (Gaussia luciferase released on ER calcium loss) secretion, thapsigargin, luminescence; series mostly up to 76.6 µM; further: nearly all actives have a fitted effect of over 40% in size; further: potency means the concentration at half of the fitted maximal effect
# Procedure, shortened: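 Thapsigargin-induced ER calcium depletion drives GLuc-SERCaMP secretion from SH-SY5Y cells; compounds given 16 h beforehand were scored by lowered coelenterazine luminescence after 4 h challenge.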
SMILES,outcome [1],outcome [2],outcome [3],Potency [4]
O=C(O)C(O)Cc1ccc(O)c(O)c1 (stereo not drawn),inactive,inactive,,
O=c1cc(-c2ccccc2)oc2cc(O)c(O)c(O)c12,inactive,,inactive,inactive
COC(=O)[C@@H]1[C@H]2C[C@H]3c4[nH]c5ccccc5c4CCN3C[C@@H]2CC[C@@H]1O,,inactive,inactive,30.5 µM (active)
